miR-122 sensor: miR-122 Renilla sensor signal increase in Huh7, primary screen, miR-122 inhibitor project, cell-based, single point, plate reader. Huh7 miR-122 Renilla luciferase sensor, 48 h; neutral wells = 0, positive control = 100. activation (reporter increase), % at 12.5 µM. hit rate 0.3% among 340,000. AID 602342, 2012;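 active = mean replicate activation score at least 90 and every replicate individually at or above 90; inconclusive = only one of the two criteria met; inactive = neither criterion met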;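 also: higher luciferase means less miR-122 activity so hits act as miR-122 inhibitors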
MITF TRPM1 HTS: activators of MITF-driven TRPM1 promoter reporter, primary screen, cell-based, SK-MEL-5, luciferase, single point. SK-MEL-5 TRPM1-promoter luciferase, 24 h; % of positive control, neutral wells = 0. activation, % at 12.5 µM. hit rate 0.75% among 300,000;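 active = mean activation of at least 80% with every replicate also reaching 80%; inconclusive = mean reaches 80% but some replicate falls short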;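 also: 0% = neutral control wells and 100% = parthenolide positive control wells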
DYRK1A inh: rat Dyrk1A kinase inhibitors, primary screen, biochemical, single point, plate reader | Dual specificity tyrosine-phosphorylation-regulated kinase 1A (Rattus norvegicus), Q63470 | ADP-Glo luminescence, NFATc1 peptide | inhibition, % at 12.5 µM | hit rate 0.43% among 310,000;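 also: plate controls were vehicle with enzyme for no effect and no enzyme for full effect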
Wnt act: Wnt/beta-catenin pathway activators, primary screen, cell-based, plate reader, single point. Wnt/beta-catenin reporter cell assay, activator. activation, % at 9.35 µM. hit rate 1.2% among 300,000. AID 743398, 2014; in the data active = activation above about 30%, passing the limit was not always enough; inconclusive = no clear call, values can overlap the other calls;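 also: 0% = neutral control wells and 100% = positive control wells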
NSD2 HMT inh: NSD2 histone methyltransferase inhibitors, primary screen, biochemical, AlphaScreen, single concentration, set 2 | NSD2 peptide methylation, 120 min | inhibition, % at 12.5 µM | hit rate 0.54% among 310,000 | AID 743445, 2014
Target sequence (O96028 whole entry, looked up): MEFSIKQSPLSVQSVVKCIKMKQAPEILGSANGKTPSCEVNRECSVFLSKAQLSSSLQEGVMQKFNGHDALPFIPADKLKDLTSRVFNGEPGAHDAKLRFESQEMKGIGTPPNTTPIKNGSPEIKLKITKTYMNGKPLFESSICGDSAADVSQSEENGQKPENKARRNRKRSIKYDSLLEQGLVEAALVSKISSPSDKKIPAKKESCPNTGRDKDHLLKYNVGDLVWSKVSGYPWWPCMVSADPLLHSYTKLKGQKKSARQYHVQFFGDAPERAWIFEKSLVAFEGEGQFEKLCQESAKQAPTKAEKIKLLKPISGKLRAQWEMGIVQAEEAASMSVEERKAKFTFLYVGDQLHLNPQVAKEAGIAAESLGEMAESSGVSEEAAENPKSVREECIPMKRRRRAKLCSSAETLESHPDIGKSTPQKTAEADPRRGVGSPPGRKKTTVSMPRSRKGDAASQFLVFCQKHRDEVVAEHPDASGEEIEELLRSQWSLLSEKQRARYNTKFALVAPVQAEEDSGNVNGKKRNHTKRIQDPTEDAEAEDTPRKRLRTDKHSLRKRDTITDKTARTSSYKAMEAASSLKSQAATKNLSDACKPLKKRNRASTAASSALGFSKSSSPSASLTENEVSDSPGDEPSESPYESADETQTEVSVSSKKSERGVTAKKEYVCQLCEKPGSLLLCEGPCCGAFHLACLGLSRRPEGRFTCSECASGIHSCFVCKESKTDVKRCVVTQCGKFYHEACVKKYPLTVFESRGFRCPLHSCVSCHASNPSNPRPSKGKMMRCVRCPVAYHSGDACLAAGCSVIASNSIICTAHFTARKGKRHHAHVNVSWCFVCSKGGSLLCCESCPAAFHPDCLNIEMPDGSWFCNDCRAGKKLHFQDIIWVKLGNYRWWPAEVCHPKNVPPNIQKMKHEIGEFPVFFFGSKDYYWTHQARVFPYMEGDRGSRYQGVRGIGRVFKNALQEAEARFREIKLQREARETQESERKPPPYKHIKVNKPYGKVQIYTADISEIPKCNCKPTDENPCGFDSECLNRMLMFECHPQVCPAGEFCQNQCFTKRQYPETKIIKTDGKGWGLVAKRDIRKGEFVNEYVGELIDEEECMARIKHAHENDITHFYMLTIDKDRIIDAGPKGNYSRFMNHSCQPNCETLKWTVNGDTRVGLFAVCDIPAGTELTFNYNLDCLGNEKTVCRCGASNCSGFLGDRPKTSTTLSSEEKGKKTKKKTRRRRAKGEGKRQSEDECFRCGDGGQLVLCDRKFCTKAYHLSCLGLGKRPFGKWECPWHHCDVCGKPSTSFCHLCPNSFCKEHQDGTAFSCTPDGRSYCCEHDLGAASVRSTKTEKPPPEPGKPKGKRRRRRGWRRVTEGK
INS-1E GSIS act: GLuc luminescence reporter in INS-1E cells, primary screen for activators of glucose-dependent secretion of insulin; INS-1E GLuc reporter insulin secretion, 2-3 h; activation, % at 16.6 µM; hit rate 0.61% among 370,000; AID 743287, 2014;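 active = lowest replicate activation of at least 40%, so every replicate reaches that level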;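 also: 0% = median of neutral control wells and 100% = median of IBMX positive control wells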
* marks the source's active call; other numbers are inactive results; ? = inconclusive; nt = not tested or not shown; ! = not active in a repeat; [ ] = remark or other dose. Compounds with a hit are over-represented: about 2.4% of the library has one in this group of screens. Rule as the data show it, unless noted: active = inhibition above about 50%; inactive = the rest.

SMILES | miR-122 sensor | MITF TRPM1 HTS | DYRK1A inh | Wnt act | NSD2 HMT inh | INS-1E GSIS act
Cn1c(NC(=S)Nc2ccccc2)nc2ccccc21 | nt | 5 | -3 | 41* | 4 | -8
CCNC(=O)C[C@H]1C=C[C@@H](NC(=O)C2CCOCC2)[C@H](CO)O1 | nt | nt | nt | nt | nt | 11
CCOC(=O)C(C)Oc1cccc2c(=O)n(CC(=O)NCc3ccc(F)cc3)ccc12 (centres undefined) | -5 | -41 | 0 | -10 | 0 | 42*
C/C(CC(=O)N1CCCC1)=N\NC(=O)c1cc2ccccc2cc1O | nt | -6 | 5 | 2 | 70* | -16
Cc1ccc(CS(=O)Cc2ccc(C(=O)NCc3ccccc3)o2)cc1 (centres undefined) | -4 | 4 | 0 | -1 | -6 | 43*
CNC(=S)N/N=C/c1ccc(N(C)C)cc1 | nt | nt | -4 | 48* | -1 | 12
CCOC1=C2[C@H](c3ccc(C)cc3)N(S(=O)(=O)c3ccc(C)cc3)C[C@H]2n2c(=O)n(-c3ccccc3)c(=O)n2C1 | 47 | nt | nt | -2 | nt | 52*
CC(=O)NC[C@@H]1[C@H](c2ccc(-c3ccccc3)cc2)[C@H](CO)N1C(=O)C1CCC1 | 21[16.7 µM] | nt | nt | nt | nt | -16
COc1ccccc1N(CC(=O)N1CCCC1)S(=O)(=O)c1ccc(C)cc1 | nt | 4 | 1 | -1 | -20 | -2
O=C(OCC(=O)N1CCCCC1)c1c[nH]c2ccccc12 | 1 | 94* | 3 | 27 | 2 | -2
CSc1cccc(CNC(=O)C2CCC(=O)N(CCc3ccccc3)C2)c1 (centres undefined) | 2 | nt | nt | 46* | -1 | -12
Nc1c(-c2cccc(Cl)c2)cnc2c(-c3ccccc3)cnn12 | 4 | 58 | -5 | 45* | 29 | 8
Cc1cc(Cl)ccc1OCC(=O)OCC(=O)Nc1cccnc1Cl | 0 | 2 | -4 | -1 | -3 | -2
COC(=O)Cn1c(=NC(=O)c2ccc(Cl)s2)sc2cc(C)ccc21 | -9 | 85* | -8 | nt | -2 | 27
C[C@H](NC(=O)C[C@@H]1C=C[C@@H](NC(=O)Cc2ccccn2)[C@@H](CO)O1)c1ccccc1 | nt | nt | nt | nt | nt | 17
Nc1nc(N)nc(-c2cccc([N+](=O)[O-])c2)n1 | -6 | nt | nt | -1 | -4 | 60*
CN(C)C(=S)Nc1ccc([N+](=O)[O-])cc1 | -19 | 11 | -5 | nt | -2 | 68*
COc1ccc(CN2C[C@@H](C)[C@H](OC)CN(C)C(=O)c3ccc(NC(=O)C4CC4)cc3OC[C@H]2C)cc1 | -1[16.7 µM] | nt | nt | nt | nt | -30
Cc1cc(C(=O)OCC(=O)c2ccc(Br)s2)no1 | -3 | -7 | 8 | 0 | 0 | -6
O=C(C[C@@H]1C[C@H]2c3cc(NC(=O)Nc4ccc(C(F)(F)F)cc4)ccc3O[C@H]2[C@@H](CO)O1)NCc1ccccn1 | -4[16.7 µM] | nt | nt | nt | nt | -4
C[C@H](O)C#Cc1cnc2c(c1)C(=O)N([C@@H](C)CO)C[C@H](C)[C@@H](CN(C)Cc1ccc(-c3ccccc3)cc1)O2 | -4[16.7 µM] | nt | nt | nt | nt | 17
Cc1cc2c([nH]c3ccccc32)c2c1OC(C)(C)C=C2 | 21 | 91* | 6 | 1 | nt | -5
CCC(/C=C1\Sc2ccc(OC)cc2N1CC)=C\c1sc2ccc(OC)cc2[n+]1CCCS(=O)(=O)[O-] | nt | -53 | 2 | -2 | 11 | 0
C[C@H](CO)N1C[C@H](C)[C@@H](CN(C)Cc2ccncc2)Oc2cc(-c3cccnc3)ccc2S1(=O)=O | 1[16.7 µM] | nt | nt | nt | nt | -23
CCOC(=O)C1CCN(C(=O)c2cc3cc(C)ccc3[nH]2)CC1 | 0 | nt | nt | 34* | -1 | -13
SMILES | miR-122 sensor | MITF TRPM1 HTS | DYRK1A inh | Wnt act | NSD2 HMT inh | INS-1E GSIS act
CCOC(=O)C1CCN(C(=O)c2cc3c(ccc4ccccc43)o2)CC1 | -3 | 96* | 14 | 42* | 0 | -20
Cc1cccc(/C(N)=N/OC(=O)c2cccnc2)c1 | nt | 49 | 9 | 33* | nt | -3
COc1ccccc1/C=N/OCc1ccc(C#N)cc1 | 0 | 11 | -1 | -2 | -4 | nt
COc1cc(-c2cc(C(=O)Nc3c(Cl)cc(Cl)cc3Cl)c3ccccc3n2)cc(OC)c1OC | nt | 0 | -9 | -3 | nt | nt
CC(Sc1ccsc1[N+](=O)[O-])C(=O)NCc1ccccc1 (centres undefined) | nt | nt | nt | 54* | -4 | 5
Cc1ccc(S(=O)(=O)Nc2ccc3c(c2)C(=O)N([C@H](C)CO)C[C@H](C)[C@@H](CN(C)Cc2ccncc2)O3)cc1 | 4[16.7 µM] | nt | nt | nt | nt | 20
C[C@H](CO)N1C[C@H](C)[C@H](CN(C)Cc2ccc(Oc3ccccc3)cc2)Oc2ncc(-c3cncnc3)cc2C1=O | 5[16.7 µM] | nt | nt | nt | nt | -11
COC(=O)[C@H]1[C@H](CO)[C@H]2Cn3c(ccc(C4=CCCC4)c3=O)[C@H]2N1C(=O)C1CC1 | 4[16.7 µM] | nt | nt | nt | nt | 4
CN(C)CC(=O)Nc1ccc2c(c1)[C@H]1C[C@@H](CC(=O)NCC3CC3)O[C@@H](CO)[C@H]1O2 | 1[16.7 µM] | nt | nt | nt | nt | 2
CSc1ccccc1OCc1cc(C(=O)N2CCN(C)C(c3ccccc3)C2)no1 (centres undefined) | -3 | 12 | -7 | 1 | 0 | -19
O=C(NC1CCCC1)C(C1CC1)n1c(-c2ccccn2)nc2ccccc21 (centres undefined) | nt | nt | nt | 2 | -1 | 43*
Cc1cccnc1NC(=S)NC(=O)c1cccs1 | 4 | 33 | 1 | 34* | -1 | -2
COc1cccc(-c2ccc(C3[C@@H]4CN(Cc5cccc(F)c5)C[C@H]3N4)cc2)c1 (some centres undefined) | nt | nt | nt | nt | nt | 755*!
COc1ccccc1C(=O)Nc1ccc2c(c1)OC[C@H](C)N(C(C)=O)C[C@H](C)[C@H](OC)CN(C)C2=O | nt | nt | nt | nt | nt | 0
COc1ccc(NC(=S)c2ccc(N(C)C)cc2)cc1 | nt | 75 | -5 | nt | -1 | 7
CNC[C@H]1Oc2ccc(N(C)C)cc2CC(=O)N(C)C[C@H]1C | nt | nt | nt | nt | nt | -4
O=S(=O)(N[C@@H]1CC[C@@H](CCn2cc(C3(O)CCCC3)nn2)O[C@@H]1CO)c1ccc(F)cc1 | nt | nt | nt | nt | nt | -16
[O-][n+]1ccccc1/C=C/c1ccccc1 | nt | 8 | -12 | 0 | -4 | 5
COc1ccc(Nc2n[nH]c(C)c2[N+](=O)[O-])cc1 | nt | 79 | -5 | 35* | 2 | -7
COc1cc(C2C(C#N)=C(N)Oc3c2oc(CO)cc3=O)cc(OC)c1OC (centres undefined) | 1 | nt | 6 | -7 | 0 | nt
COCC(=O)N(C)C[C@H]1Oc2ncc(-c3cccc(OC)c3)cc2C(=O)N([C@@H](C)CO)C[C@H]1C | 0[16.7 µM] | nt | nt | nt | nt | 17
NC(=O)COC(=O)c1ccccc1Oc1ccccc1 | nt | -3 | -1 | -2 | 0 | 46*

Screening data as filed in PubChem BioAssay.
